As a reminder, the inhibition is the drop in the measured response relative to a control, in per cent.

The campaign covered roughly 320,000 compounds. About 1,300 (0.41%) were called active. Roughly 3% stayed inconclusive and do not appear here. No rule for the calls is given here. These entries were drawn from the full list. Potency and affinity values are given separately.

A short description of the test: growth inhibition of non-replicating M. tuberculosis (AID 488890).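 Also: plate controls were DMSO cells for no effect and high antibiotic wells for full effect.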 The note with it: Mycobacterium tuberculosis non-replicating, at 25 µM, stronger effect = higher value.
As to `COc1ccc(-n2nc(C(=O)NCC(=O)O)c3ccccc3c2=O)cc1`, the inhibition was -2.99%. For the molecule `COc1ccc(NC(=O)Nc2cccc(NC(C)=O)c2)c(OC)c1`, the inhibition worked out at 15.4%. Consider `COCCNc1nnc(SCC(=O)NNC(=O)c2ccccc2)s1`, for which the inhibition is -9.33%. On to `COc1ccc(/C=C2/C(=O)N(c3ccccc3)N=C2C)cc1`, for which the inhibition was 0.19%. As for `CC(=O)Oc1ccc(/C=C2/C(=O)N(c3ccccc3)N=C2C)cc1`, the figure is 32.7%; as for `C(=N\N=C\c1ccccc1)/c1ccccc1`, 9.87%; as for `CCc1nn(CCCC(=O)N2CCC(C)CC2)c(=O)c2cc3occc3n12`, 2.85%. As for `COc1ccc(CNC(=O)c2cnccn2)cc1`, the inhibition was 66.2%. For the molecule `O=C(NCc1ccc(Cl)cc1)c1cnccn1`, the inhibition was 68.3%.

Turning to `O=C(NCc1ccncc1)c1cnccn1`, the inhibition is -7.93%. As for `NS(=O)(=O)c1ccc(CNC(=O)c2cnccn2)cc1`, the figure is -8.46%; as for `CSc1ccc(NC(=O)NCCCN2CCN(c3ccccc3F)CC2)cc1`, 50.5%; as for `Cc1cc(C)cc(NC(=O)C2C3C=CC4(O3)C2C(=O)N(CCCN2CCCCC2)C4C(=O)NC2CCCCC2)c1` (stereo unspecified), 8.2%. Turning to `Cc1cc(OC(=O)c2ccc(S(=O)(=O)N3CCCCC3)cc2)c([N+](=O)[O-])c(=O)[nH]1`, the inhibition was -2.75%.

Regarding `Cc1cc(C(=O)OCC(=O)Nc2cc(Cl)ccc2C)c(C)o1`, the inhibition is 0.98%. As for `O=C(NCc1ccco1)c1ccc(NS(=O)(=O)c2cccc(F)c2)cc1`, the inhibition came to 29.2%. As for `CC(C)COc1ccc(C(=O)Nc2ccc(N3CCOCC3)cc2N2CCOCC2)cc1`, the figure is 43%. For `COc1cccc2cc(-c3ccccc3)c(=O)oc12`, the inhibition was 54.4%. Consider `O=c1oc2c(O)cccc2cc1-c1nc2ccccc2[nH]1`, for which the inhibition was 7.2%.

Regarding `COc1ccc(-c2cc3cccc(OC)c3oc2=O)cc1`, the inhibition was 24.1%. In the case of `COc1cccc2cc(-c3nnc(-c4ccccc4)o3)c(=O)oc12`, the inhibition is 79.1%. On to `O=C(CNS(=O)(=O)c1ccc(Cl)c(C(F)(F)F)c1)NC1CCCCC1`, for which the inhibition worked out at 20.4%. The result for `N#CCSc1nnc(Cc2ccc3c(c2)OCO3)o1` reads 73.3%; that for `CC(=O)CSc1nnc(Cc2ccc3c(c2)OCO3)o1`, 73.1%; that for `Cn1nc(-c2ccccc2)c(COC(=O)c2cccc(Cl)c2)c1S(=O)(=O)c1ccccc1`, -7.33%. With `CCCC(=O)Nc1cccc(-c2nc3cc(C)c(C)cc3o2)c1`, the inhibition was -4.03%. As for `CC(=O)Nc1cccc(-c2nc3ccccc3o2)c1`, the figure is 8.44%; as for `CCC(CC)C(=O)Nc1cccc(-c2nc3ccccc3o2)c1`, -1.13%.

For the molecule `O=C(Nc1cccc(-c2nc3ccccc3c(=O)o2)c1)c1ccccc1`, the inhibition was determined as 60.9%. As for `CC(C)C(=O)Nc1cccc(-c2nc3ccccc3o2)c1`, the inhibition worked out at 9.28%. Regarding `CCCC(=O)Nc1cccc(-c2nc3ccccc3o2)c1`, the inhibition was -1.01%. Consider `CC(=O)Nc1ccc(-c2nc3ccccc3c(=O)o2)cc1`, for which the inhibition turned out to be 68.8%.

`O=C(Nc1ccc2nc(-c3ccccc3)oc2c1)c1ccco1`: the inhibition is -0.45%. In the case of `O=P(Oc1ccccc1)(Oc1ccccc1)C(O)c1ccc(Cl)cc1` (stereo unspecified), the inhibition is -12%.

`COc1cccc(CN2CCNC(=O)C2CC(=O)NC2Cc3ccccc3C2)c1` (stereo unspecified): the inhibition was -15.6%. The result for `COc1ccc(C(=O)/C=C\N2CCOCC2)cc1` reads 10.4%; that for `COCCNC(=S)N1CCC(NC(=O)Nc2ccc(C)cc2)CC1`, -2%; that for `O=C(NCCCNC(=O)c1ccco1)c1ccc(F)cc1`, -2.4%. Consider `O=C(c1ccc([N+](=O)[O-])cc1)N1CCSC1c1ccc(Cl)cc1` (stereo unspecified), for which the inhibition came to 6.9%.

In the case of `CC(=O)N1N=C(c2ccc(Cl)cc2)CC1c1ccc([N+](=O)[O-])cc1` (stereo unspecified), the inhibition was -10.2%. The result for `COc1ccccc1CNC(=O)CCCn1nc(C)c2c(C)n(-c3ccccc3)nc2c1=O` reads 5.28%; that for `O=C(CNC(=O)N1CC(=O)Nc2ccccc21)Nc1cc(Cl)ccc1Cl`, 5.7%; that for `CN1C(=O)N(C)C(c2ccccc2Cl)C2=C1CC(C)(C)CC2=O` (stereo unspecified), 1.21%. `O=C(O)c1ccc(N=N/C(=N\Nc2ccc(C(=O)O)cc2)c2ccccc2)cc1`: the inhibition turned out to be 29.9%. Consider `Brc1ccc(N/N=C(/N=Nc2nn[nH]n2)c2ccccc2)cc1`, for which the inhibition was found to be 76.2%. The result for `CCOC(=O)c1nc(C)nc(Sc2n[nH]c(-c3cc(C(F)(F)F)cc(C(F)(F)F)c3)n2)c1C` reads 46.5%; that for `O=C(O)c1ccccc1C(=O)Nc1ccc(S(=O)(=O)NC2CCCCC2)cc1`, -4.02%. As to `CCC(C)C(NC(=O)c1ccccc1NC(=O)c1ccc(OC)cc1)C(=O)NCCCn1ccnc1` (stereo unspecified), the inhibition is 7.04%. For `CC1(N(O)/C=C2\C=CC=CC2=O)CCCCC1=O` (stereo unspecified), the inhibition is 3.64%. As to `O=C(CN1CCN(S(=O)(=O)c2ccccc2F)CC1)Nc1ccccc1C(=O)c1ccccc1`, the inhibition worked out at 27.9%.

In the case of `Cc1onc(-c2ccccc2Cl)c1C(=O)O/N=C(\N)c1ccccc1`, the inhibition was determined as 10.2%. In the case of `Cc1onc(-c2c(Cl)cccc2Cl)c1C(=O)O/N=C(\C#N)c1c(Cl)cccc1Cl`, the inhibition was found to be 4.59%. As for `Cc1onc(-c2cccc(Cl)c2Cl)c1C(=O)O/N=C(\N)c1ccc([N+](=O)[O-])o1`, the inhibition amounted to 60%. `C/C(=N\OC(=O)c1c(-c2c(F)cccc2Cl)noc1C)c1nccs1`: the inhibition came out at 4.04%. Regarding `O=C(O)c1cccc2c1C(=O)c1ccc(-c3ccc(OC(F)(F)F)cc3)cc1S2(=O)=O`, the inhibition was -2.64%. On to `O=[N+]([O-])c1cc(/C=N/OCc2c(Cl)cccc2Cl)ccc1N1CCOCC1`, for which the inhibition worked out at 22.5%.

Turning to `COC(=O)N1CCN(c2ccc(Cl)c(Cl)c2)CC1`, the inhibition stood at 39%. Consider `CCOC(=O)N1CCN(c2ccc(Cl)c(Cl)c2)CC1`, for which the inhibition was 75.6%. As for `Cc1cc(Cl)c(S(=O)(=O)N2CCN(c3cccc(C)c3C)CC2)cc1OCC(N)=O`, the inhibition was determined as 6.33%. Consider `COC(=O)c1[nH]c2ccc(C)cc2c1NC(=O)C1=COCCO1`, for which the inhibition came out at 2.53%. Regarding `O=C(c1cccc([N+](=O)[O-])c1)c1ccccn1`, the inhibition came out at 2.21%. The result for `O=C(N/N=C(\c1ccccc1)c1cccnc1)c1ccc(O)cc1` reads -6.44%; that for `O=C(N/N=C(\c1ccccc1)c1cccnc1)c1cc(O)ccc1O`, 30.3%. In the case of `COc1ccc(C(=O)NCCNC(=O)c2ccccn2)cc1`, the inhibition is -3.54%. As to `COc1ccc(C(=O)NNC(=O)c2ccccn2)cc1`, the inhibition worked out at 12.8%. For the molecule `COc1cccc(C(=O)NCCNC(=O)c2ccccn2)c1`, the inhibition is -10.9%. As to `COc1cc(C(=O)N/N=C(\c2ccccc2)c2ccccn2)cc(OC)c1OC`, the inhibition worked out at 43.4%. Regarding `C/C(=N/NC(=O)CNC(=O)c1ccccn1)c1cccc([N+](=O)[O-])c1`, the inhibition is -4.01%. The result for `C(=N\N1CCN(Cc2ccccc2)CC1)/c1ccc(-c2ccccc2)cc1` reads 43%; that for `Cc1ccc(CNC(=O)Cn2nnc(C(=O)Nc3cccc(C)c3C)c2N)cc1`, -3.98%. As to `CC(C)c1ccccc1NC(=O)c1ccccc1NC(=O)C1CCCCC1`, the inhibition is -1.84%. Regarding `COc1ccc(C)cc1-n1nnnc1SCC(=O)Nc1cccnc1Cl`, the inhibition turned out to be 17.6%.

Turning to `O=C(NCC(=O)N1CCN(c2ccccn2)CC1)c1ccc(Br)o1`, the inhibition is -3.21%. As for `Cc1ccc(COC(=O)NCc2cccnc2)cc1`, the figure is 4.06%. Regarding `Cc1cc(C)c(C)c(S(=O)(=O)Nc2ccc(C(=O)N3CCCC3)cc2)c1C`, the inhibition is 5.64%. The result for `O=[N+]([O-])c1ccc2nonc2c1Nc1cccc(F)c1` reads 32.1%; that for `O=C(CCCN1CCC(c2ccccc2)C1)c1ccc2c(c1)OCCO2` (stereo unspecified), 12.3%. The result for `COc1cc(C(=O)N2CCN(C(=O)c3ccccc3)CC2)cc(OC)c1OC` reads -17.1%; that for `COc1ccc(-n2nc3c(c2NC(=O)c2ccco2)CS(=O)(=O)C3)cc1`, 3.65%. Regarding `CC(/C=N/N1CCN(c2ccc(C)cc2)CC1)=C\c1ccccc1`, the inhibition turned out to be 10.7%.

On to `COc1ccccc1N1CCN(C(=O)c2sc3nc(-c4ccc(F)cc4)cn3c2C)CC1`, for which the inhibition worked out at 40.2%. On to `CC(=O)N1CCN(C(=O)c2ccc(-c3ccccc3Cl)o2)CC1`, for which the inhibition is 5.06%.

As to `NC(=O)C1CCN(C(=O)c2ccc(-c3ccccc3Cl)o2)CC1`, the inhibition was -8.98%. As for `CC(C)OP(=O)(OC(C)C)C(Nc1ccccn1)c1ccc(F)cc1` (stereo unspecified), the inhibition was -0.14%.

As to `O=C(Cn1cnc2c(nnn2Cc2ccc(Cl)cc2)c1=O)OCc1ccccc1`, the inhibition is -1.54%. As for `O=C(Nc1nccs1)C(Cl)(Cl)Cl`, the inhibition is 5.95%. As for `Cc1cc(C)c2ccc(C(=O)O)nc2c1O`, the inhibition came out at 15.6%.

Take `Cc1cc(C)c2ccc(N)nc2c1O`: the inhibition worked out at 41.3%. Take `CC(=N/O)/C(C)=N\NC(=O)c1ccccn1`: the inhibition is 33%.

As for `O=C(Nc1ncccn1)c1ccc([N+](=O)[O-])cc1`, the inhibition came out at 34%. Turning to `O=C(NNC(=O)c1ccc([N+](=O)[O-])o1)c1ccccc1`, the inhibition stood at 70%. The result for `Cc1cccnc1NC(=O)c1ccc([N+](=O)[O-])o1` reads 70.2%; that for `O=C(Nc1ccccn1)c1ccco1`, 2.01%; that for `O=C1CN(C(=O)CSc2nnnn2-c2ccc(Cl)cc2)c2ccccc2N1`, 20.5%. Regarding `CC(OC(=O)C1CCN(S(=O)(=O)c2ccc(Cl)cc2)CC1)C(=O)NC1CCCCC1C` (stereo unspecified), the inhibition stood at 17.7%. As for `COc1ccc(-c2sc3ccc(N4CCOCC4)cc3c2C#Cc2ccsc2)cc1`, the figure is 36.8%; as for `COc1cccc(C2C(C(=O)OC(C)C)=C(C)N=c3s/c(=C\c4ccc(C(=O)O)cc4)c(=O)n32)c1` (stereo unspecified), -6.22%.

With `COc1ccc(NC(=S)N2CCNC(=O)C2CC(=O)Nc2cccc(Cl)c2C)cc1` (stereo unspecified), the inhibition was 51.6%. As to `CC(=O)Nc1ccc(N=Nc2c(C)[nH]n(C(N)=S)c2=O)cc1`, the inhibition is -7.76%. As to `Cc1ccc([N+](=O)[O-])cc1N=Nc1c(C)[nH]n(C(N)=S)c1=O`, the inhibition was -4.79%.

Take `CC(=O)N(C)c1ccc(N=Nc2c(C)[nH]n(C(N)=S)c2=O)cc1`: the inhibition is -34.4%. In the case of `CCN(CC)S(=O)(=O)c1ccc(N=Nc2c(C)[nH]n(C(N)=S)c2=O)cc1`, the inhibition was -7.96%. In the case of `O=C(Cn1nc(Cc2cccnc2)c2ccccc2c1=O)N1CCN(c2ccccn2)CC1`, the inhibition worked out at 2.03%. `Cc1ccccc1CNC(=O)C(=O)NCC1OCCCN1S(=O)(=O)c1ccc(F)cc1C` (stereo unspecified): the inhibition worked out at 16.5%. Regarding `Cc1cc(C)n2nc(SCC(=O)c3cc(C)n(-c4cc(C)on4)c3C)nc2n1`, the inhibition came out at 35.9%. The result for `NC(=O)NCC12CC3CC(CC(C3)C1)C2` reads -1.98%. Consider `CNC(=O)COc1ccc(S(=O)(=O)N2CCCC2)cc1`, for which the inhibition was -27.9%. For the molecule `O=C(O)COc1ccc(S(=O)(=O)N2CCCC2)cc1`, the inhibition was -9.2%.

`COc1cccc(-c2cn(-c3cccc(C(F)(F)F)c3)c(=S)[nH]2)c1`: the inhibition was found to be 5.54%. In the case of `Cc1cccc(OC(=O)c2cccnc2)c1`, the inhibition was determined as 74.1%. For `COC(=O)c1ccc2nccnc2c1`, the inhibition is -20.4%.

Source of the values: PubChem BioAssay AID488890 (Southern Research Specialized Biocontainment Screening …, 2010).
